# Unmarked numbers belong to inactive results. The rule behind the calls is not given here.
# Target: Pantothenate synthetase (Mycobacterium tuberculosis (strain ATCC 25618 / H37Rv)) (UniProt P9WIL5)
# Experiment: Coupled enzyme confirmation of inhibitors against recombinant Mtb PanC (AID 375);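 note: 0% = full reaction with vehicle and 100% = no enzyme background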
# Details: coupled enzyme assay; at 10 µM, hits give high values
# Chain of Pantothenate synthetase (Mycobacterium tuberculosis (strain ATCC 25618 / H37Rv)) (P9WIL5 whole entry, looked up): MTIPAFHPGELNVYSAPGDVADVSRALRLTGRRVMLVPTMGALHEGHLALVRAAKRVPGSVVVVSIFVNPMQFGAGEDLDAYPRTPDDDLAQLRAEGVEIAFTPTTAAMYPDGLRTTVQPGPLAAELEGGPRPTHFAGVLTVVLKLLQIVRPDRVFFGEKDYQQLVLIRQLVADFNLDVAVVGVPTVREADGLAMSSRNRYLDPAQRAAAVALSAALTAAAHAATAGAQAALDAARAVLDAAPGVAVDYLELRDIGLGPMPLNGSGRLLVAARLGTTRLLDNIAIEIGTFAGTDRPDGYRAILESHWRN
row,SMILES,inhibition [%]
1,CCCCOc1cccc(NC(=O)CSc2nccn2C)c1,2
2,COc1ccc(NC(C)=O)cc1NC(=O)CN1CCN(c2ccccn2)CC1,0
3,Cc1ccccc1Cn1c(=O)c2c(nc3n2CCCN3Cc2ccccc2)n(C)c1=O,0
4,O=C(O)CC(C(=O)Nc1cccc(C(F)(F)F)c1)C1CCCO1 (centres undefined),1
5,COc1ccccc1N1CCN(C(=O)CCNS(=O)(=O)c2ccc3c(c2)CCC(=O)N3)CC1,0
6,O=C(c1ccc(Cl)cc1)N1CCCCC(Sc2nnc(-c3ccc4c(c3)OCO4)o2)C1=O (centres undefined),3
7,COc1ccccc1N1CCN(C(=O)CSc2nc3ncnc(N)c3[nH]2)CC1,8
8,CCc1ccc(NC(=O)CSc2nnc(Cc3cccn3C)n2-c2ccc(OC)cc2)cc1,0
9,O=C(CSc1nnc(-c2ccccc2F)o1)OCc1ccccc1,0
10,CCc1nc(SCc2cc(Cl)ccc2OC)n[nH]1,0
11,O=C(Nc1ccc(N2CCOCC2)cc1)c1cccc(S(=O)(=O)N2CCCC2)c1,0
12,CSc1nc(C)c(C(=O)Nc2ccccc2)c(C)c1C#N,0
13,CC(=O)NCc1nc2ccccc2n1C(C)C,0
14,CCCN1C2CCCC1CC(NC(=O)Nc1cccc(C(C)=O)c1)C2 (centres undefined),1
15,CCn1c(=O)cc(SCC(=O)N2CCN(C3CCCCC3)CC2)c2ccccc21,2
16,COc1ccc(C(=O)NCc2nc3ccccc3[nH]2)cc1OC,5
17,CCOC(=O)C(NC(=O)C1CCCN1C(=O)OCc1ccccc1)C(=O)OCC (centres undefined),4
18,CCC1C(=O)N=C(SCC(=O)Nc2cccc3ccccc23)NC1=O (centres undefined),0
19,Oc1c(Cl)cc(Cl)cc1CNc1ccc(Br)cn1,4
20,Cc1cnc(NC(=O)CSc2nnc(COc3c(C)cccc3C)o2)s1,8

row,SMILES,inhibition [%]
1,O=C1CCC(c2ccccc2)N1C(=O)c1cccnc1 (centres undefined),0
2,COc1cccc(C2C(C(N)=O)=C(C)Nc3nc(-c4ccccc4Cl)nn32)c1 (centres undefined),0
3,CCc1cc(=O)oc2cc(OC(C)=O)cc(OC(C)=O)c12,0
4,Nc1nc(SCc2ccc(Cl)cc2Cl)n[nH]1,5
5,CCCCC(NS(=O)(=O)c1ccc(OC)cc1)C(=O)O (centres undefined),0
6,O=C(NC1CC2CCC1C2)c1ccc(CN2CCOCC2)cc1 (centres undefined),5
7,Cn1c(=O)c(C(=O)Nc2cccnc2)c(O)c2ccccc21,5
8,CCN1CCN(CCNC(=O)c2cn(C(C)c3ccccc3F)nn2)CC1 (centres undefined),0
9,COc1ccc(N2C(=O)CC(N3CCCC4CCCCC43)C2=O)cc1 (centres undefined),0
10,C=CCn1c(=O)n(CCOC)c(=O)c2sc3ccccc3c21,0
11,CC(=O)c1ccccc1Oc1nc(CN2CCOCC2)nc2scc(-c3cccs3)c12,3
12,CCCOc1cccc(C(=O)Nc2cc(NC(=O)c3ccco3)ccc2OC)c1,0
13,C/C(N)=C(/C#N)C(=O)CSc1nnc(Nc2c(C)cccc2C)s1,9
14,COc1ccc2c(C)nc(Nc3nc(C)cc(C)n3)nc2c1,6
15,CCOC(=O)N1CCN(c2cc(=O)n(-c3cccc(Br)c3)c(=O)[nH]2)CC1,0
16,O=C1CCCCCC1C1(O)C(=O)Nc2ccccc21 (centres undefined),7
17,CS(=O)(=O)N(CC(=O)Nc1cccc(F)c1)Cc1ccccc1,0
18,Cc1cc(C)c(S(=O)(=O)Nc2cccnc2)c(C)c1,0
19,CC1=C(n2nnc3ccccc32)C(c2ccccc2)C(C#N)=C(N)O1 (centres undefined),5

# — PubChem BioAssay
